GLP-1R inv ag = qHTS of GLP-1 Receptor Inverse Agonists (Inhibition Mode); 410,000 tested, 1.6% active; Potency, µM (highest dose often 38.3 µM), for the others: at the highest dose activity change, negative = inhibition, most hits filed as inhibitors; Glucagon-like peptide 1 receptor (Homo sapiens), P43220; AID 624417, 2012; HEK293 GLP-1R CRE-luciferase, luminescence, 24 h; GLP-1R form is constitutively active; further: potency means the concentration at half of the fitted maximal effect; on the % scale 0 is the no-effect control and ±100 the full control effect; nearly all actives have a fitted effect of over 55% in size
Target sequence (P43220 whole entry, looked up): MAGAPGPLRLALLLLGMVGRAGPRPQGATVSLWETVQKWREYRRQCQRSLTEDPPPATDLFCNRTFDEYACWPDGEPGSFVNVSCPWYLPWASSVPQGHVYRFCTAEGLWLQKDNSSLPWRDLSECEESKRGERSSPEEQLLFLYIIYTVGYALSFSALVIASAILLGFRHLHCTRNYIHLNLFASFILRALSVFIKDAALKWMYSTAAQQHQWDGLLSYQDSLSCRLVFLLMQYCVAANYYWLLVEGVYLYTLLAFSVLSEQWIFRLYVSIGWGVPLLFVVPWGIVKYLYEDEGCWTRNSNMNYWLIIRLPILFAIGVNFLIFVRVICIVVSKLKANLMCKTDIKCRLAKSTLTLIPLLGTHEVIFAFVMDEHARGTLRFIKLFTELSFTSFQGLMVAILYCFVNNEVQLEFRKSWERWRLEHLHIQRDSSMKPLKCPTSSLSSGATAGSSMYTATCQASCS
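Stable HEK293 clone (constitutively active GLP-1R + cAMP-response luciferase); 200 cells/uL plated, 12 h pre-culture, compound 24 hr, 37 deg C/5% CO2; detection reagent 12 min RT; luminescence.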
TRPML1 agonist = qHTS for Agonists of the Human Mucolipin Transient Receptor Potential 1 (TRPML1). activation, % (test concentration not listed). TRPML1-expressing cells, Ca2+ dye fluorescence, FDSS. 410,000 tested, 0.12% active; in the data active means activation above about 50%; inconclusive means mostly about 30% to 49%; further: 0% is about no effect
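Kinetic FDSS Ca2+ read in Tet-induced TRPML1-DL cells (ABD Ca8 dye plus quencher, 45-90 min RT loading): baseline, then compound, then 110 s agonist window; EC80 agonist 54-4 at 4uM final added afterwards for a 110 s antagonist window.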
GLP1R ag = qHTS of GLP-1 Receptor Agonists; Glucagon-like peptide 1 receptor (Homo sapiens), P43220; HEK293 GLP-1R CRE-luciferase, luminescence, 4-6 h; cells express a hypersensitive GLP-1R form; Potency, µM (doses to about 45.6 µM), inactives show top-dose activation, most hits filed as activators; 380,000 tested, 0.007% active; AID 624172, 2012; further: potency means the concentration at half of the fitted maximal effect; % of control where 0% means no effect
GLP1R cytotox = qHTS of GLP-1 Receptor Inverse Agonists: Cytotox Screen; HEK293 cAMP-luciferase reporter cells, luminescence, 24 h; Potency, µM (series often up to 38.3 µM), without a hit: top-dose activity change, negative = inhibition, hits mostly inhibitors; 410,000 tested, 0.13% active; AID 624418, 2012;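 further: loss of luciferase light is scored as toxicity; potency means the concentration at half of the fitted maximal effect; on the % scale 0 is the no-effect control and ±100 the full control effect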
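A 23 nL compound transfer followed 12 hours of cell culture at 37 deg C; exposure then lasted 24 hr. Luciferase assay detection reagent was dispensed and plates read for luminescence after a 12 min room-temperature wait.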
TRPML1 inh = qHTS for Inhibitors of the Human Mucolipin Transient Receptor Potential 1 (TRPML1) | TRPML1-inducible cells, Ca2+ dye fluorescence, FDSS; active compounds read low; inhibition of EC80 agonist-evoked calcium signal | 390,000 tested, 0.02% active | activity change, negative = inhibition, % (concentration not given with the values) | Mucolipin-1 (Homo sapiens), Q9GZU1; in the data active means activity change below about -50%; inconclusive means between about -30% and that limit;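 further: stimulus is agonist 54-4 at its EC80 concentration; on the % scale 0 is the no-effect control and ±100 the full control effect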
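Tet-induced TRPML1-DL cells loaded with Ca8 no-wash calcium dye were read kinetically on FDSS. Compound addition was followed by EC80 agonist 54-4 (4 uM final); inhibition was read over 110 s.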
Starred values were filed as active, the others as inactive; i = inactive; ? = inconclusive; . = no result given. Only some compounds are listed: those with a hit (about 1.8% of all), similar ones and a draw of the others. Unless noted, the call rests on the fitted dose curve; in most records, active means well fitted curve in the direction sought with a large enough effect; inconclusive means small, poorly fitted or top-dose-only effect, or another doubt; inactive means no such curve, though single readings can be large; an effect the other way counts as inactive or inconclusive.

SMILES	GLP-1R inv ag	TRPML1 agonist	GLP1R ag	GLP1R cytotox	TRPML1 inh
Cc1ccc(NC(=O)Cn2nc(C)c3nn(-c4ccc(Cl)cc4)c(C)c3c2=O)cc1C	3%	0	.	-2%	-5
COc1ccccc1Nc1ncnc2c1c(C)c(C)n2CCCN(C)C	2.2µM*	.	2%	55%	.
CCN(CC)CCCNC(=O)c1cc(-c2ccc(O)cc2)on1	14%	0	0%	2%	-5
COc1nc(C)cc(C)c1S(=O)(=O)c1ccccc1C	?	2	0%	0%	-13
COc1ccc(/C=C2\CC/C(=C\c3ccc(OC)c(OC)c3)C2=O)cc1OC	1%	4	2%	24%	21
Cc1ccc(C(=O)Nc2ccc3c(c2)N(C)C(=O)c2ccccc2S3)cc1	?	1	.	-29%	10
COc1cc(/C=C/C(=O)c2ccc(C)c([N+](=O)[O-])c2)cc(OC)c1O	10µM*	3	-6%	10%	10
COc1ccc(-c2sc(Nc3ccccc3)n[n+]2-c2ccc(F)cc2)cc1Br	-6%	1	5%	0%	48
COc1cccc(OCc2cc(C(=O)N(C)Cc3nc4ccccc4[nH]3)no2)c1	?	1	10%	1%	-5
O=C1C(Nc2cccc(O)c2)=C(N2CCCCC2)C(=O)c2ccccc21	?	1	5%	3.5µM*	-8
COC(=O)C1=C(C)NC(C)=C(C(=O)OC(C)(C)CN(C)CCC(c2ccccc2)c2ccccc2)C1c1cccc([N+](=O)[O-])c1 (configuration not stated)	.	.	0%	.	.
COC(=O)[C@]12CCCCC=C1N(Cc1ccc(Cl)cc1Cl)C(=O)[C@H](CC(=O)N1CCC(c3ccccc3)CC1)C2	11µM*	0	-3%	4%	.
CC1(C)Cc2cccc(C(=O)Nc3ccc(Cl)cc3)c2O1	11µM*	-1	2%	-3%	-8
CCCc1nc2ccccc2c(=O)n1/N=C/c1ccccc1O	4.5µM*	2	8%	-4%	-14
CCCOC(=O)c1ccc(Oc2c(-c3ccc(OC)cc3O)n[nH]c2C)cc1	8.9µM*	1	-23%	?	63
O=C(NCc1cccc(F)c1)c1ccc(CN2CC(=O)N3CCCCC3C2=O)cc1 (configuration not stated)	0%	-1	.	1%	-7
CN1CCC(NC(=O)c2cccc(Oc3ccccc3)c2)CC1	?	0	3%	3%	38
Cc1c(C)n(Cc2ccccc2)c2ncnc(NCCCN(C)C)c12	?	0	9%	-9%	7
COc1cc2c(=O)c(C(=O)c3ccc(C)c(C)c3)cn(Cc3ccccc3F)c2cc1OC	17%	2	.	-2%	-21
Fc1ccc(/C=C/c2ccc3ccccc3n2)cc1	.	0	.	.	.
COC(=O)CNC(c1ccccc1)c1cc(Br)ccc1NC(=O)OCc1ccccc1 (configuration not stated)	4µM*	2	-3%	5%	-11
FC(F)Sc1ccc(NC(=S)NC(c2ccccc2)c2ccccc2)cc1	4µM*	2	-5%	?	4
O=C(CN1C(=O)CCSc2ccccc21)Nc1ccc(C(F)(F)F)cc1	?	2	-5%	-3%	-16
N#CC(C#N)=Cc1cn(-c2ncc(C(F)(F)F)cc2Cl)c2ccccc12	7.9µM*	0	-2%	-9%	3
CCc1ccccc1NC(=O)Cn1c(=O)ccc2cc(S(=O)(=O)N3CCCC3)ccc21	5%	1	-4%	-8%	-3
SMILES	GLP-1R inv ag	TRPML1 agonist	GLP1R ag	GLP1R cytotox	TRPML1 inh
CCN(CC)S(=O)(=O)c1ccc(NC(=O)[C@H](CSCc2ccccc2)N2Cc3ccccc3C2=O)cc1	16%	1	.	-2%	45
COc1cccc(/C=N/NC(=O)c2ccoc2C)c1O	1.3µM*	.	3%	-41%	.
CCN(C(=O)c1cccn(Cc2cccc(Cl)c2)c1=O)c1ccccc1	15%	1	1%	-8%	1
COc1ccc(-c2sc(N)nc2-c2ccccc2)cc1	.	0	.	.	.
CCN(CC)c1nc2ccccc2c(N)c1-c1ccccc1	2.5µM*	1	-1%	-6%	18
CCN(CC)c1ccc2cc(-c3nc4ccccc4n3C)c(=O)oc2c1	?	61*	-1%	i	14
CCC(C)Sc1cccc(-c2nc3ccc(C)cn3c2NC2CCCCC2)c1 (configuration not stated)	11µM*	1	15%	-22%	-3
COc1ccc(-c2nnc(NC(=O)c3ccccc3C)o2)cc1	10µM*	0	-3%	?	-7
O=C1CCCN2N=C(SCC(=O)N3N=C(c4ccc(Br)cc4)CC3c3ccc(F)cc3)SC2=N1 (configuration not stated)	?	0	1%	-4%	-8
O[C@H]1C[C@H](c2ccccc2)N(CC2CCCCC2)C[C@@H]1n1cc(C2CC2)nn1	10µM*	0	-2%	?	0
O=C(c1cc2ccccc2oc1=O)N(Cc1cccs1)Cc1cccs1	?	3	7%	3%	4
N#CC(C#N)=c1ccc2c(c1)NC1(CCCCC1)N=2	164%	-1	0%	10µM*	-8
CCC(=O)N(CCC(Cc1ccccc1)c1ccc2c(c1)OCO2)Cc1ccccc1F (configuration not stated)	?	8	-3%	-24%	77
CC(C)n1ncc2c(C(=O)O)cc(C3CC3)nc21	1%	0	-7%	-10%	-2
Cn1c(Cl)cnc1C1CC(=O)c2cc(Cl)ccc2O1 (configuration not stated)	3.5µM*	0	-4%	7.9µM*	-7
Fc1ccccc1/C=N/Nc1ncnc2ccccc12	?	0	6%	?	1
COc1ccc(C2=Nn3c(nnc3C3CCCCC3)SC2)cc1OC	105%	1	3.2µM*	2%	-8
Nc1ccc(C(=O)N/N=C/c2cn(Cc3cccc(F)c3)c3ccccc23)cc1	5µM*	-1	8%	4%	-10
CCCCNc1c(-c2ccc(SC3CCCCC3)c(OC)c2)nc2ccc(C)cn12	8.9µM*	-1	-3%	0%	27
CCC(C)N(C(=O)c1csnn1)C(C(=O)NC1CCCC1)c1ccc(F)cc1 (configuration not stated)	-6%	0	6%	20%	-15

Screening results (PubChem BioAssay)
